Screening data deposited in PubChem by National Center for Advancing Translational Sciences (NCATS).
Marburg entry inh = blocks Marburg virus binding to or entry into cells | Marburg virus pseudotyped entry inhibition, cell reporter | actives 1.8% (n = 300,000) | Potency, µM (highest dose often 37.8 µM), actives largely listed as inhibitors; calls by dose curve; tested in HEK293 cells
Cycloheximide cs = affects cycloheximide protein synthesis inhibition readout, counter-screen | AID 2314 | max response, % | cell reporter, cycloheximide protein synthesis inhibition counterscreen | actives 12% (n = 300,000); in the data active = max response mostly above about 13%, no sharp cut-off; inactive = mostly below about 14%; also: read at 38.3 µM for the half of the compounds with a filed dose
FMDV inh = blocks foot and mouth disease virus; FMDV antiviral cell-based qHTS; Potency, µM (series often up to 57.9 µM), most hits filed as inhibitors; actives 1.2% (n = 410,000); AID 1159524; calls by dose curve; tested in HEK293T cells; also: read-out not given here; nearly all actives have a fitted effect of over 45% in size
LASV entry inh = inhibitors of Lassa virus binding or cell entry; Lassa virus pseudotype entry inhibition, cell reporter; Potency, µM (highest dose often 37.9 µM), most hits filed as inhibitors; actives 1.2% (n = 300,000); AID 540256; calls by dose curve; tested in HEK293 cells; also: nearly all actives have a fitted effect of over 50% in size
Shiga toxin inh = blocks Shiga toxin action in Vero cells | actives 9.2% (n = 290,000) | Vero cells, Shiga toxin protein synthesis inhibition reporter | inhibition, % at 38.7 µM; in the data active = inhibition mostly above about 28%, no sharp cut-off; inactive = mostly below about 43%
HCV inh = blocks hepatitis C virus; actives 3.4% (n = 340,000); AID 651820; Huh7.5.1 HCVcc-Cre infection, luciferase reporter, 44 h; Potency, µM (highest dose often 41.8 µM), hits mostly inhibitors; active = well fitted inhibition curve with a large enough effect; inconclusive = small, poorly fitted or top-dose-only effect, or another doubt; inactive = no such curve, though single readings can be large or run the other way
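After 44 h co-culture of compound, cells and HCVcc-Cre (~0.5 moi), substrate is added for 15 min at room temperature and luciferase measured over 15 sec. Cells were seeded at 1,000/well and pre-cultured 4 h.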
A number is an active result. A selection: hits, their analogues and other compounds. The true share with any hit is near 13%.

Results for COc1ccc(/C(N)=N/OC(=O)c2ccc(C)c([N+](=O)[O-])c2)cc1OC ?
Marburg entry inh: inactive; Cycloheximide cs: inactive; FMDV inh: inactive; LASV entry inh: inactive; Shiga toxin inh: inactive; HCV inh: inactive

How did C/C(=N\NC(=O)c1ccc(N2CCCC2=O)cc1)c1ccccc1 do in these assays?
Marburg entry inh: inactive; Cycloheximide cs: inactive; FMDV inh: inactive; LASV entry inh: inactive; Shiga toxin inh: inactive; HCV inh: inactive

How did CN1OC[C@@H]2CN[C@H](c3ccc(-c4cc5ccccc5o4)cc3)C[C@@H]21 do in these assays?
FMDV inh: 0.35µM

What do the screens show for `COc1ccc(C(=O)Nc2nc3ccc(S(=O)(=O)N4CCCC4)cc3s2)cc1`?
FMDV inh: inactive; LASV entry inh: inactive

Results for Cc1[nH]c(=O)[nH]c(=O)c1S(=O)(=O)N1CCOCC1 ?
Marburg entry inh: inactive; Cycloheximide cs: inactive; FMDV inh: inactive; LASV entry inh: inactive; Shiga toxin inh: inactive; HCV inh: inactive

How did Cc1cc(N)n(-c2nc3ccccc3s2)n1 do in these assays?
Marburg entry inh: inactive; Cycloheximide cs: inactive; FMDV inh: inconclusive; LASV entry inh: inactive; Shiga toxin inh: inactive; HCV inh: inactive

Results for CCc1nnc(NC(=O)C23CC4CC(CC(C4)C2)C3)s1 ?
Cycloheximide cs: 24; FMDV inh: inactive; Shiga toxin inh: 56; HCV inh: inactive

Results for Cc1nn2c(=O)cc(COC(=O)c3ccc(NC(=O)c4cccs4)cc3)nc2s1 ?
FMDV inh: 14.1µM; LASV entry inh: inactive

How did Cc1nc2ccc(-c3nc4ccccc4[nH]3)cc2[nH]1 do in these assays?
Marburg entry inh: inactive; Cycloheximide cs: 35; FMDV inh: inactive; LASV entry inh: inconclusive; Shiga toxin inh: 60; HCV inh: inactive

What do the screens show for `Cc1nnc(NC(=O)C2CC(=O)N(Cc3ccccc3)C2)s1` (centres undefined)?
Marburg entry inh: inactive; Cycloheximide cs: inactive; FMDV inh: inactive; LASV entry inh: inactive; Shiga toxin inh: inactive; HCV inh: inactive

Results for Cc1cccc(C)c1NC(=O)CNCC(=O)Nc1c(C)cccc1C ?
Marburg entry inh: inactive; Cycloheximide cs: inactive; FMDV inh: inactive; LASV entry inh: inactive; Shiga toxin inh: inactive; HCV inh: inactive

How did Cc1ccc(CNC(=O)Cn2c(=O)n(-c3cccc(Cl)c3)c(=O)c3sc4ccccc4c32)cc1 do in these assays?
Marburg entry inh: inconclusive; FMDV inh: inactive; LASV entry inh: inactive

Results for Cc1ccccc1OCC(=O)OCC(=O)NCc1ccccc1Cl ?
FMDV inh: inactive; HCV inh: inactive

How did CCCCNC(=O)Nc1cc(C(=O)OC)ccc1Cl do in these assays?
Marburg entry inh: inactive; Cycloheximide cs: inactive; FMDV inh: inactive; LASV entry inh: inactive; Shiga toxin inh: inactive; HCV inh: inconclusive

Results for CCOc1ccc(NC(=O)NC2CCCCCCC2)cc1 ?
Marburg entry inh: inconclusive; Cycloheximide cs: 51; FMDV inh: inactive; LASV entry inh: inconclusive; Shiga toxin inh: 91; HCV inh: inactive

Results for CCOc1cc(CNc2ccc(O)cc2)ccc1OCc1ccc(Cl)cc1Cl ?
Marburg entry inh: inactive; Cycloheximide cs: 26; FMDV inh: inconclusive; LASV entry inh: inconclusive; Shiga toxin inh: 51; HCV inh: inactive

What do the screens show for `O=C(c1ccc(C(F)(F)F)cc1)C1CCCN(Cc2ccncc2)C1` (centres undefined)?
Marburg entry inh: inactive; Cycloheximide cs: inactive; FMDV inh: inconclusive; Shiga toxin inh: inactive; HCV inh: 6.3µM

What do the screens show for `COc1ccc(NC(=O)CSc2nc(-c3ccccc3)c3ccccc3n2)cc1`?
Marburg entry inh: inactive; FMDV inh: inactive; LASV entry inh: inactive

Results for O=C(Nc1nnc(SCc2ccc(Cl)cc2)s1)c1cnccn1 ?
Marburg entry inh: inconclusive; Cycloheximide cs: inactive; FMDV inh: inactive; LASV entry inh: inactive; Shiga toxin inh: inactive; HCV inh: inactive

What do the screens show for `CC(=O)OC1CC[C@]2(C)C(=CCC3C4CCC(C(C)CCCC(C)C)[C@]4(C)CCC32)C1` (some centres undefined)?
FMDV inh: inactive

What do the screens show for `c1ccn2cc(CSC3=NCCS3)nc2c1`?
Marburg entry inh: inconclusive; Cycloheximide cs: 28.7; FMDV inh: inactive; LASV entry inh: inconclusive; Shiga toxin inh: 121.1; HCV inh: inactive

How did CCCCCCCCCn1c2c(c(=N)c3c1CCC3)CCCC2 do in these assays?
Marburg entry inh: inconclusive; Cycloheximide cs: inactive; FMDV inh: 10µM; LASV entry inh: 4.11µM; Shiga toxin inh: inactive; HCV inh: 3.16µM

What do the screens show for `CCn1c(Oc2cccc(Br)c2)nc2c1c(=O)n(C)c(=O)n2C`?
Cycloheximide cs: inactive; FMDV inh: inconclusive; Shiga toxin inh: inactive; HCV inh: inactive
